The whole screen tested about 67,000 compounds, of which about 300 (0.45%) showed an effect of 50% or more. The entries come from a sample that favours strong results as a whole.
molecular target: Polyketide synthase Pks13 (Mycobacterium tuberculosis (strain ATCC 25618 / H37Rv)) (UniProt I6X8D2); experiment: Mycobacterium tuberculosis Polyketide synthase 13 Thioesterase (PKS13); format: functional; set-up: scale not given: in the data most compounds retested in dose-response had high values; conditions: 30 µM
Sequence (I6X8D2 whole entry): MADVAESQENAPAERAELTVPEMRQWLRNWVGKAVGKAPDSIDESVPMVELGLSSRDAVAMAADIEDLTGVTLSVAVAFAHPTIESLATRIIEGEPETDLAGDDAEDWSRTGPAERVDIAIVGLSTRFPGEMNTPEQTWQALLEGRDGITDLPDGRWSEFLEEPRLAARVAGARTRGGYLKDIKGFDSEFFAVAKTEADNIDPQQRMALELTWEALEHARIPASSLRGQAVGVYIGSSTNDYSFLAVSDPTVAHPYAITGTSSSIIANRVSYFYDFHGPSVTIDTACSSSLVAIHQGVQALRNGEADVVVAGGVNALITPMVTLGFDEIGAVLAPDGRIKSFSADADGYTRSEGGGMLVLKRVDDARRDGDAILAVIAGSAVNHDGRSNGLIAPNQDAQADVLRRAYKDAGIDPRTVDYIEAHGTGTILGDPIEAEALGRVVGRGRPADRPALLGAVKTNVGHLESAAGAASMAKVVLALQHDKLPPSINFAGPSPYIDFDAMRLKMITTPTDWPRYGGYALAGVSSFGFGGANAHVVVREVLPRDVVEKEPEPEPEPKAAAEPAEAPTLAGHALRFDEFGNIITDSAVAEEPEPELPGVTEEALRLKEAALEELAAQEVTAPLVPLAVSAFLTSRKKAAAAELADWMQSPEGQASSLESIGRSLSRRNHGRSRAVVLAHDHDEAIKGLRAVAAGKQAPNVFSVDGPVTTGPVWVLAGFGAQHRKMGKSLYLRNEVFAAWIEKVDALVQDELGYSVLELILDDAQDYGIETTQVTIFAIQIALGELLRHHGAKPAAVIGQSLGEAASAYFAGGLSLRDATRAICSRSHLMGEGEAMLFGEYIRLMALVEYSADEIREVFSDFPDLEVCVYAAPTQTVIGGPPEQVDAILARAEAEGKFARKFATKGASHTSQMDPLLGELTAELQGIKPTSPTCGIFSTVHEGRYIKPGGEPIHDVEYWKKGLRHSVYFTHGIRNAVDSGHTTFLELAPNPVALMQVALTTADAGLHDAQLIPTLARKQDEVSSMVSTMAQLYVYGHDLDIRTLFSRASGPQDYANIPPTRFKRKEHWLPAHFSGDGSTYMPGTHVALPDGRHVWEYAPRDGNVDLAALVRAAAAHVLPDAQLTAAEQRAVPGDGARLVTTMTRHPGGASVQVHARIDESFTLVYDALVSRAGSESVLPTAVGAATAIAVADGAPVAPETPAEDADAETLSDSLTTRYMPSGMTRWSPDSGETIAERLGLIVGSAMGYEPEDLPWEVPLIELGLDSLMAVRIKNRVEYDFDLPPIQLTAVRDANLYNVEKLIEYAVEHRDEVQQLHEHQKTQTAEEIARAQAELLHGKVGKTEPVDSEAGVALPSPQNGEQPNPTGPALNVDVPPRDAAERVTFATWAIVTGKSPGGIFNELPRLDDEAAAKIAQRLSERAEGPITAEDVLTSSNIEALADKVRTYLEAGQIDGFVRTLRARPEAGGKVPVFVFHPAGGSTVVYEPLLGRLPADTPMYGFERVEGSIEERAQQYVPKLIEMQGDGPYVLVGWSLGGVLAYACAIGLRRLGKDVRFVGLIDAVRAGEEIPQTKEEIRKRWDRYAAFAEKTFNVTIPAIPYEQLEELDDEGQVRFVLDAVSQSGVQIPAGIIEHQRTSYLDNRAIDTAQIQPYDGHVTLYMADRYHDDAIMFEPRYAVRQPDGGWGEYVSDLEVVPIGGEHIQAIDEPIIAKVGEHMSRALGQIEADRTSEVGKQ

Compound	Percent Effect
CCC(CC)C(=O)n1ccn(S(=O)(=O)c2ccc(C)cc2)c1=O	69.1%
Cc1nc(O)cc(CNC(=O)CC[C@@H]2CCCN3CCCC[C@H]23)n1	-2.37%
c1cnc(N2CCOCC3(CCCN(CC4CC4)C3)C2)cn1 (stereo unspecified)	2.73%
Cc1ccc2cc(CNCCCN3CCOCC3)c(=O)[nH]c2c1C	62.3%
COC(=O)C(C)(C)NC(=O)c1cnc(C(C)(C)C)s1	-10.1%
O=C(Nc1cccnc1)[C@@H]1C[C@H]2OCC[C@H]2N(Cc2nccs2)C1	-10.3%
Cc1noc([C@]23COC[C@H]2CN(S(=O)(=O)N(C)C)C3)n1	-30.1%
Cc1nnc(N2C[C@H](OCCCn3cccn3)[C@H]3OCCC[C@H]32)s1	-20.4%
Cc1nc([C@@H]2C[C@@H]3CCN(Cc4cnn(C)c4)C[C@H]3O2)sc1C	-30.4%
COc1cccc(N2CCN(C(=O)C(C)Oc3ccccc3)CC2=O)c1 (stereo unspecified)	-5.21%
CS(=O)(=O)N1CCN2C(=O)N(C3CCCCC3)C[C@H]2C1	3.48%
NS(=O)(=O)Cc1ccc(CNc2cncc(-n3cccn3)n2)cc1	133%
c1cncc(CN2CCN3C[C@H](Oc4cncnc4)C[C@H]3C2)c1	0.84%
CCCN1C(=O)[C@@H]2[C@@H](CCN2C(=O)COC)N(Cc2cccs2)C1=O	26.9%
CCC1(CC)Cc2ccccc2-c2nc(NCCO)[nH]c(=O)c21	-180%
COC[C@@H]1CC[C@H]2[C@H](CCN2S(=O)(=O)Cc2ccccc2)O1	-27.3%
O=C(Cc1cccc(F)c1)N1CCc2ncnc(NC3CC3)c2CC1	121%
CNC(=O)c1cc2c(nc1NCC1CC1)CCN(S(=O)(=O)C1CC1)CC2	-32.9%
COc1ccc2[nH]cc(-c3ccnc(N4CCC(C)CC4)n3)c2c1	71.9%
CN(C)S(=O)(=O)N1C[C@@H]2CC[C@H](C1)N(C/C=C/c1ccc(F)cc1)C2	-0.937%
c1cnc(N2CCC3(CC2)CC(NCC2CC2)c2ccccc23)nc1 (stereo unspecified)	2.19%
COc1ccc2nc(C3CC3)cc(C(=O)NCc3ncnn3C)c2c1	-6.17%
COCCNc1nc2c(c(NCc3ccncc3)n1)CCNCC2	-8.09%
CCC(=O)N1CCN(Cc2cnc(C)nc2)[C@H]2CS(=O)(=O)C[C@H]21	-6.93%

Compound	Percent Effect
CNc1cncc(C2CCCN2C(=O)c2ccc3oc(=O)n(C)c3c2)n1 (stereo unspecified)	-18.4%
CC(C)c1cc(CN2CCC(CC(=O)O)CC2)no1	60.1%
CN1CCN(C(=O)N2C[C@H]3CC[C@@H]2CN(Cc2ccccc2)C3)CC1	7.3%
O=C(c1cscn1)N1CC[C@H]2[C@@H]1CCC(=O)N2c1ccccc1	-9.46%
O[C@@H]1C[C@@](CNCC2CC2)(COc2cccnc2)C[C@@H]1O	-28.2%
O=C(NCc1ccco1)[C@H]1C[C@H]2OCC[C@H]2N(S(=O)(=O)C2CC2)C1	-7.99%
CC(=O)NC[C@@]1(COc2cnccn2)C[C@@H](O)[C@@H](O)C1	-8.58%
O=C(NC1CC1)[C@@H]1CCO[C@@H]2CCN(C3CCOCC3)C[C@@H]21	-12.6%
Cc1ccc(C(=O)N2CCN(c3ncnc4nc(N)ccc34)CC2)o1	65.6%
COCCN1C[C@@H]2CN(c3ncc(F)cn3)C[C@@H]2C1=O	-5%
N#Cc1cccnc1N1CCCC(CO)(Cc2ccc(F)cc2)C1 (stereo unspecified)	-5.66%
O=C(N[C@H]1CN(Cc2cccs2)[C@@H]2CCCO[C@H]12)c1cccnc1	-28.5%
O=C(c1ccco1)N1C[C@@H]2CCN(c3cccnc3)C[C@@H]2C1	18.9%
C[C@H]1C[C@@H]2CCN(C(=O)c3cccn3C)C[C@H]2O1	-23.4%
Cn1ccc(C(=O)NCc2cccc(CN3CCCC3)c2)cc1=O	56.3%
NC(=O)N1CCCN(CCc2nc(-c3cccc(Cl)c3)no2)CC1	55.5%
O=C(NCc1ccco1)[C@H]1C[C@H]2OCC[C@H]2N(C(=O)c2ccnnc2)C1	-21.2%
COc1ncccc1NC(=O)NC(C)c1nncn1C (stereo unspecified)	-5.35%
Cc1noc(C)c1CN1C[C@@H]2OCCN(Cc3cnn(C)c3)[C@@H]2C1	-27.8%
C1CC(N2C[C@@H]3COC[C@]3(COCC3CCOCC3)C2)C1	-9.77%
OCC1(Cc2cccc(Cl)c2)CCCN(c2ncccn2)C1 (stereo unspecified)	20.3%
Cc1ccnc(OC[C@]23COC[C@H]2CN(C(=O)c2cnccn2)C3)n1	-10.7%
Cn1cnc2c1C(COCC1CCOCC1)CN(C1CCOCC1)C2 (stereo unspecified)	-38%
COCCS(=O)(=O)NCC(C)c1cccc(C)c1 (stereo unspecified)	-20.8%

Compound	Percent Effect
CC(C)c1ncc2c(n1)CN(CC1CCCCO1)CC2 (stereo unspecified)	-18.6%
CN1CCC(NC(=O)c2cc(F)cc(Cl)c2O)C1=O (stereo unspecified)	54%
Cc1ccnc(OC[C@]23COC[C@H]2CN(C(=O)c2ccnn2C)C3)n1	-7.96%
CN(C)C(=O)c1cn[nH]c1C1(C)CCN(c2ncccn2)CC1	72.9%
O=C1NC(c2ccccc2)=N[C@@]12CC[C@@H]1CN(Cc3nccs3)C[C@@H]12	23.9%
CO[C@@H]1CC[C@H]2[C@H]1OCCN2CC1CC1	-4.52%
CN(C)[C@@H]1CN(C(=O)Cc2cccc(F)c2)[C@@H]2CCCO[C@H]12	-3.8%
COc1ccccc1-n1c(C)cc(CNC(=O)NC(C)C)c1C	0.233%
O=C(Nc1ccccc1)N1C[C@@H]2OCCN(C(=O)c3ccco3)[C@@H]2C1	-42.5%
COc1ccccc1N1CCC(CNCc2cccc(OC)c2OC)C1 (stereo unspecified)	-8.68%
CN1CCCC1c1ccnc(C(=O)N(C)C2CCCCC2)c1 (stereo unspecified)	5.64%
O=C(C1CC1)N1CC[C@H]2C(=O)N(c3ccsc3)CCO[C@H]2C1	-24.6%
Cc1nc(-c2ccc(Cl)s2)sc1C(=O)NC(C)(C)C(N)=O	59.7%
CN(Cc1ccncc1)C1CCC[C@@H]2CN(c3ncccn3)C[C@H]12 (stereo partly specified)	-25.8%
Cc1cc(C2CCCCN2C(=O)c2cccn2C)nc2nccn12 (stereo unspecified)	8.03%
CCN(Cc1nc2c(cnn2C)c(=O)[nH]1)c1ccccc1	66.8%
c1ccc2c(c1)CCN(c1ncnc3sc4c(c13)CCNC4)C2	-23.8%
O=C(Nc1ccccc1)N1C[C@H]2C[C@H](C(=O)N3CCCC3)[C@@H](C1)O2	-39.5%
CN1CCC(NC(=O)c2cc(Cl)cc(Br)c2O)C1=O (stereo unspecified)	11.2%
Cc1n[nH]c(C)c1CCN(C)c1ccc(-c2nc(C3CC3)no2)cn1	62.8%
O=C(c1ccco1)N1CC[C@@H]2O[C@H](COCCN3CCCC3)CC[C@@H]21	-19.5%
O=c1[nH]c(N2CCCCC2)nc2nccc(-c3ccc4c(c3)OCO4)c12	-6.64%
CCc1n[nH]c(C2CN(C(=O)c3nc(C)n4ccccc34)CCO2)n1 (stereo unspecified)	83%

From ChEMBL document CHEMBL3988442, “University of Dundee, Small-Polar-MMV Screening Library” (2021)
